Measured values taken from the supplement of paper PMC10849652.
Of roughly 8,800 targets only a part is listed; those with a hit were picked by preference. About 0.5% of all pairs of compound and target were hits.

What was measured:
Assay in all cases: log2 fold change, soluble protein after heating vs DMSO (PISA); higher = thermal stabilisation; K562 lysate, 10 uM; active = over 0.2 and 3.5 SD of the protein, either way, in both replicates (recomputed)
[1] = compound: C1=CC=C(C=C1)[C@H](COC2=CC3=C(C=C2)NC(=O)N3)NC(=O)C4=CC=CN(C4=O)CC5=CC(=C(C=C5)F)F
Outline: (§1)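 Values give the log-two fold change in thermal stability against solvent controls, from duplicates. Crude K562 extract at 1 mg/mL protein, made by dounce homogenisation in PBS pH 7.4 with 1 mM MgCl2, was treated with 10 μM compound for 30 min. After 3 min heating across 48°C-58°C, aliquots were pooled, adjusted to 0.5% NP-40 at 4°C and centrifuged at 21,000xg for 90 min. The supernatant was measured by TMTpro 16plex LC-MS/MS with channel sums equalised.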

[2] = compound: CC1=C(SC2=C1C(=N[C@H](C3=NN=C(N32)C)CC(=O)N)C4=CC=C(C=C4)Cl)C
Outline: as §1

[3] = compound: CC1=C2C(=CC=C1)N=C(N(C2=O)C3=CC=CC=C3C)CN4C=NC5=C(N=CN=C54)N
Outline: as §1

[4] = compound: Cc1sc2c(c1C)C(c1ccc(Cl)cc1)=N[C@@H](CC(=O)OC(C)(C)C)c1nnc(C)n1-2
Outline: as §1

[5] = compound: c1ccc([C@@H]2C[C@H]2NC2CCNCC2)cc1
Outline: as §1

Measured: log2 fold change

MAPKAPK2 (UniProt P49137)
inactive: [1] 0.043 | [2] 0.008 | [3] -0.053 | [4] 0.004 | [5] -0.051

MINDY1 isoform 3 (UniProt Q8N5J2)
inactive: [1] 0.017 | [2] 0.061 | [3] -0.003 | [4] 0.028

MAP4K2 (UniProt Q12851)
UniProt Q12851, sequence (Q12851 whole entry, looked up): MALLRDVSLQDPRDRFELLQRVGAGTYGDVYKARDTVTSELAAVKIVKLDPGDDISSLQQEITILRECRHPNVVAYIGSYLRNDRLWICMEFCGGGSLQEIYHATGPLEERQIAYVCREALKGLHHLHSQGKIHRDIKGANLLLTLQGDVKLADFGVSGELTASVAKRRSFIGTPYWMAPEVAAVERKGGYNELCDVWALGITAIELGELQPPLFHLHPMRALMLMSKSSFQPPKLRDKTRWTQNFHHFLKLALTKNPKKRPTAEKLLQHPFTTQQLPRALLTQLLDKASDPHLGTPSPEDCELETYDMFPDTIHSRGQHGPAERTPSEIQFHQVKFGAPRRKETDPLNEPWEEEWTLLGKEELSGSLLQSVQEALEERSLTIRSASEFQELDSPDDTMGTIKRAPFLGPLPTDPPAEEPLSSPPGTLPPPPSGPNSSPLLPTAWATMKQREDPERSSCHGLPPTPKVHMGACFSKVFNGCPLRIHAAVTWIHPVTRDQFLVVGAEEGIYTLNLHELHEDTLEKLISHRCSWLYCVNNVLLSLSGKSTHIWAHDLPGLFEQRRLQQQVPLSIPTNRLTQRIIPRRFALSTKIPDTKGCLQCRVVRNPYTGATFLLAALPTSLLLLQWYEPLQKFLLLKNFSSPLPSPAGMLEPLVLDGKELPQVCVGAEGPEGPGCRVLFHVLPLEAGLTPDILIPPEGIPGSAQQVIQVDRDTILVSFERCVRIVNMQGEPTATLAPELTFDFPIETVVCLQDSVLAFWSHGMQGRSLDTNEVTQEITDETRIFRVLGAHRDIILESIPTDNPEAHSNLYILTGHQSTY
inactive: [1] -0.088 | [2] 0.053 | [3] 0.022 | [4] -0.13 | [5] -0.087

LIG4 (UniProt P49917)
inactive: [1] -0.04 | [2] 0.083 | [3] -0.056 | [4] -0.002 | [5] 0.078

MIF (UniProt P14174)
UniProt P14174, sequence (P14174 whole entry, looked up): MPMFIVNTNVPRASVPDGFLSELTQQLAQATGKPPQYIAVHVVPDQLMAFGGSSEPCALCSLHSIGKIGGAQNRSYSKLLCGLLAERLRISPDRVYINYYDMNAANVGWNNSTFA
inactive: [1] 0.046 | [2] 0.022 | [3] -0.043 | [4] -0.013 | [5] -0.09

MAP4 isoform 5 (UniProt P27816)
inactive: [1] -0.065 | [2] 0.099 | [3] 0.163 | [4] 0.181

LETM1 (UniProt O95202)
inactive: [1] 0.006 | [2] -0.017 | [3] 0.002 | [4] 0.042 | [5] -0.053

KLC1 isoform 10 (UniProt Q07866)
inactive: [1] -0.094 | [2] -0.063

KIFC1 (UniProt Q9BW19)
inactive: [1] 0.046 | [2] -0.008 | [3] 0.122 | [4] 0.021 | [5] 0.029

MCU (UniProt Q8NE86)
UniProt Q8NE86, sequence (Q8NE86 whole entry, looked up): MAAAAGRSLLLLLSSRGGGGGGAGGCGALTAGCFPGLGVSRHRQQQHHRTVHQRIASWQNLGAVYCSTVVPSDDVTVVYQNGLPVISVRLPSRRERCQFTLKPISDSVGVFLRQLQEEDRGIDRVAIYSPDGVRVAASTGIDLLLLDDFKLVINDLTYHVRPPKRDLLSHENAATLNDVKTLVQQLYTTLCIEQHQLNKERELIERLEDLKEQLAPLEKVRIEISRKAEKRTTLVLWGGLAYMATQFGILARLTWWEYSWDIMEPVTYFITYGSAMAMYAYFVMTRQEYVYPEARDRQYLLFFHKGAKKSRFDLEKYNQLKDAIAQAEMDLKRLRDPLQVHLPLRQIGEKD
inactive: [1] 0.021 | [2] 0.028 | [3] -0.031 | [4] -0.023 | [5] 0.015

MITD1 (UniProt Q8WV92)
inactive: [1] -0.036 | [2] -0.038 | [3] -0.015 | [4] -0.026 | [5] 0.117

MARK2 (UniProt E9PC69)
inactive: [1] 0.003 | [2] -0.004 | [3] 0.071 | [4] -0.043 | [5] 0.035

L3HYPDH (UniProt Q96EM0)
inactive: [1] -0.022 | [2] 0.042 | [3] 0.003 | [4] -0.014 | [5] 0.01

MRPL15 (UniProt Q9P015)
inactive: [1] -0.016 | [2] 0.04 | [3] 0.003 | [4] 0.04 | [5] -0.212

MICU2 (UniProt Q8IYU8)
inactive: [1] -0.132 | [2] -0.069 | [3] 0.049 | [4] -0.072 | [5] -0.002

MACROD1 (UniProt Q9BQ69)
inactive: [1] 0.048 | [2] 0.022 | [3] 0.004 | [4] 0.049 | [5] 0.075

KIF2A isoform 4 (UniProt O00139)
inactive: [1] 0.006 | [2] -0.012 | [3] 0.015 | [4] 0.012 | [5] 0.04

MAP3K4 (UniProt Q9Y6R4)
inactive: [1] 0.012 | [2] -0.079 | [3] -0.001 | [4] -0.03 | [5] -0.008

LARS2 (UniProt Q15031)
UniProt Q15031, sequence (Q15031 whole entry, looked up): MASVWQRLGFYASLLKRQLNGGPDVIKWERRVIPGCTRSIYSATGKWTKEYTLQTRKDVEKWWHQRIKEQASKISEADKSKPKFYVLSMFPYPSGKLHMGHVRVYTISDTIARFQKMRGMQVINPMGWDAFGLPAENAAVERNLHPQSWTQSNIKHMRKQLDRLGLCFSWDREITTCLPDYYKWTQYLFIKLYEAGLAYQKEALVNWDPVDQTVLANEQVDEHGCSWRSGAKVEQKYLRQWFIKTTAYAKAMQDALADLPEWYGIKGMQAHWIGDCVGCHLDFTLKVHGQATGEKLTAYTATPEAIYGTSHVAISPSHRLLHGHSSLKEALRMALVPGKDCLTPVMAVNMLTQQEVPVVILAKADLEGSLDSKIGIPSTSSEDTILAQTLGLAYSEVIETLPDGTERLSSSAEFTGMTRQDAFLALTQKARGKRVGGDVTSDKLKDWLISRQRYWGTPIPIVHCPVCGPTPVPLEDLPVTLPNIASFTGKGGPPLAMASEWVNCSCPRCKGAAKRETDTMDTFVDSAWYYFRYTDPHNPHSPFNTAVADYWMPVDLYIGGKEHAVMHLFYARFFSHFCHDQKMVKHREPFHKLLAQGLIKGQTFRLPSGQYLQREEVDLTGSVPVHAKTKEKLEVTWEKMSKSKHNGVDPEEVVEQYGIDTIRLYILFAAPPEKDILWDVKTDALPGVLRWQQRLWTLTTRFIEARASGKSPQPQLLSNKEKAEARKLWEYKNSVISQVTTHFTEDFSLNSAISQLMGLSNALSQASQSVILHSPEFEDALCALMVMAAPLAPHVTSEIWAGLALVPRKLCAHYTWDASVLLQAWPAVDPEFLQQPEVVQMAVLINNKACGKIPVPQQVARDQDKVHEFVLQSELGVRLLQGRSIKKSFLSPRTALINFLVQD
inactive: [1] -0.07 | [2] -0.072 | [3] -0.019 | [4] 0.066 | [5] 0.064

MACO1 (UniProt Q8N5G2)
inactive: [1] -0.039 | [2] -0.044 | [3] 0.125 | [4] -0.04 | [5] 0.092

LSS (UniProt P48449)
inactive: [1] 0.016 | [2] -0.083 | [3] 0.014 | [4] -0.012 | [5] -0.007

MAPK6 (UniProt Q16659)
inactive: [1] 0.062 | [2] -0.015 | [3] -0.016 | [4] -0.001 | [5] -0.037

MRPL19 (UniProt P49406)
inactive: [1] 0.017 | [2] -0.064 | [3] 0.011 | [4] -0.065 | [5] 0.019

METTL2A (UniProt Q96IZ6)
inactive: [1] 0.003 | [2] -0.004 | [3] 0.046 | [4] 0 | [5] 0.106

MARK3 (UniProt P27448)
inactive: [1] 0.02 | [2] 0.069 | [3] 0.118 | [4] -0.06 | [5] 0.053

MAPK12 (UniProt P53778)
inactive: [1] 0.029 | [2] 0.068 | [3] -0.015 | [4] -0.002 | [5] 0.307

MPI (UniProt P34949)
inactive: [1] 0.023 | [2] -0.014 | [3] 0.033 | [4] -0.023 | [5] 0.083

KIF11 (UniProt P52732)
inactive: [1] 0.008 | [2] -0.001 | [3] 0.006 | [4] -0.002 | [5] 0

KIF4A (UniProt O95239)
inactive: [1] -0.042 | [2] 0.012 | [3] 0.035 | [4] 0.06 | [5] 0.005

LIMK1 (UniProt P53667)
UniProt P53667, sequence (P53667 whole entry, looked up): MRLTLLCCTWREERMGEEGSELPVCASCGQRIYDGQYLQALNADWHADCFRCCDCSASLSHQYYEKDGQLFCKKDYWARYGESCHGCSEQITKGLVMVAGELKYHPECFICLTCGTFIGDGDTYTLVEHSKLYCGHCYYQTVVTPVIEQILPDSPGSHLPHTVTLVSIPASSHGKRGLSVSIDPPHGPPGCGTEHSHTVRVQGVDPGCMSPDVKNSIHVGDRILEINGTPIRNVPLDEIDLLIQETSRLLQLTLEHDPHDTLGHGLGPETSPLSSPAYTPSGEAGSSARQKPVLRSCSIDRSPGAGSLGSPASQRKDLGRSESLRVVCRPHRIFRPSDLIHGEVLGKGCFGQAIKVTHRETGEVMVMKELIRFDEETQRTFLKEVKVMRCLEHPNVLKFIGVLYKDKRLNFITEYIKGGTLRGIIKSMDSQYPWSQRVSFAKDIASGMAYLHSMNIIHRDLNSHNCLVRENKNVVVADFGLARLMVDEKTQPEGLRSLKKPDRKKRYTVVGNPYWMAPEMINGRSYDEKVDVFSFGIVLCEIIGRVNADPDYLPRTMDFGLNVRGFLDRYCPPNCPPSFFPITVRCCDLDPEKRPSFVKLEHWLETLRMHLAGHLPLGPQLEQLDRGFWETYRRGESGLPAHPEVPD
inactive: [1] 0.007 | [2] -0.015 | [3] -0.07 | [4] -0.024 | [5] 0.007

LPCAT1 (UniProt Q8NF37)
inactive: [1] -0.071 | [2] 0.056 | [3] 0.066 | [4] 0 | [5] -0.115

MAP4K5 (UniProt Q9Y4K4)
inactive: [1] 0.069 | [2] 0.063 | [3] -0.079 | [4] -0.022 | [5] -0.1

LARS (UniProt Q9P2J5)
UniProt Q9P2J5, sequence (Q9P2J5 whole entry, looked up): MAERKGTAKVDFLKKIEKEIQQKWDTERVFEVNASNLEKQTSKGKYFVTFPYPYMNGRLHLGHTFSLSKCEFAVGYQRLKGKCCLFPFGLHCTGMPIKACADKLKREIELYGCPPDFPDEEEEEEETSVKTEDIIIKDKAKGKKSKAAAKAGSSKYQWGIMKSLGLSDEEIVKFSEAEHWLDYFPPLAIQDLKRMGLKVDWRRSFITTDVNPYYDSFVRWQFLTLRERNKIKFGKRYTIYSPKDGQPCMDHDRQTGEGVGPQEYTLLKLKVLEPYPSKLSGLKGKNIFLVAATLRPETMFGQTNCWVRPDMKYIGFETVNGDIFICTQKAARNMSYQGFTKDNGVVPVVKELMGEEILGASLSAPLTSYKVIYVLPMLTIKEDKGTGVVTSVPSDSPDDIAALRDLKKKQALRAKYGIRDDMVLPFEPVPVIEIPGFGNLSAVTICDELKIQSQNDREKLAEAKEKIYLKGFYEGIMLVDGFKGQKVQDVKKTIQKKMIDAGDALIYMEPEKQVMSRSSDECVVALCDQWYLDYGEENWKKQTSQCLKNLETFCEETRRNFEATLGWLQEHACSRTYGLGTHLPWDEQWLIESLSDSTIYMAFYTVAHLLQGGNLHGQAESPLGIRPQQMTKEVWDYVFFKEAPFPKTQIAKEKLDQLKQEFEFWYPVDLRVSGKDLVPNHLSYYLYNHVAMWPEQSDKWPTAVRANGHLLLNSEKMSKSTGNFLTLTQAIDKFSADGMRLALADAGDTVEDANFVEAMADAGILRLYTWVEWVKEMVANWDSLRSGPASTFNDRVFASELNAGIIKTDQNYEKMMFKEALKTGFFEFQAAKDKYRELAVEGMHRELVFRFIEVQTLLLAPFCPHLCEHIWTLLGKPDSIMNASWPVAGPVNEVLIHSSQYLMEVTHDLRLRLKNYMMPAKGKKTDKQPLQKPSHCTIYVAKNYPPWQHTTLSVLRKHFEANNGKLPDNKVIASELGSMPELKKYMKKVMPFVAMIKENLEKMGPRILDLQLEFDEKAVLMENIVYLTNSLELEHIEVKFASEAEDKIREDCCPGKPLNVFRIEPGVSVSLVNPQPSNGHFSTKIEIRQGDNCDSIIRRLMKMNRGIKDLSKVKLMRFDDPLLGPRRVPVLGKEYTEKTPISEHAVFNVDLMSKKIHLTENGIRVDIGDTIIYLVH
inactive: [1] -0.02 | [2] -0.007 | [3] 0.015 | [4] 0.04 | [5] 0.077

MORF4L1 isoform 2 (UniProt Q9UBU8)
inactive: [1] 0.012 | [2] -0.03 | [3] -0.029 | [4] -0.041 | [5] -0.035

LAP3 (UniProt P28838)
inactive: [1] -0.043 | [2] 0.021 | [3] -0.139 | [4] -0.056 | [5] -0.285

MOCS1 isoform 8 (UniProt Q9NZB8)
inactive: [1] -0.061 | [2] -0.044 | [3] 0.058 | [4] -0.017 | [5] 0.067

LUC7L (UniProt Q9NQ29)
inactive: [1] 0.011 | [2] 0.013 | [3] 0.006 | [4] 0.003 | [5] 0.055

MORC2 (UniProt Q9Y6X9)
UniProt Q9Y6X9, sequence (Q9Y6X9 whole entry, looked up): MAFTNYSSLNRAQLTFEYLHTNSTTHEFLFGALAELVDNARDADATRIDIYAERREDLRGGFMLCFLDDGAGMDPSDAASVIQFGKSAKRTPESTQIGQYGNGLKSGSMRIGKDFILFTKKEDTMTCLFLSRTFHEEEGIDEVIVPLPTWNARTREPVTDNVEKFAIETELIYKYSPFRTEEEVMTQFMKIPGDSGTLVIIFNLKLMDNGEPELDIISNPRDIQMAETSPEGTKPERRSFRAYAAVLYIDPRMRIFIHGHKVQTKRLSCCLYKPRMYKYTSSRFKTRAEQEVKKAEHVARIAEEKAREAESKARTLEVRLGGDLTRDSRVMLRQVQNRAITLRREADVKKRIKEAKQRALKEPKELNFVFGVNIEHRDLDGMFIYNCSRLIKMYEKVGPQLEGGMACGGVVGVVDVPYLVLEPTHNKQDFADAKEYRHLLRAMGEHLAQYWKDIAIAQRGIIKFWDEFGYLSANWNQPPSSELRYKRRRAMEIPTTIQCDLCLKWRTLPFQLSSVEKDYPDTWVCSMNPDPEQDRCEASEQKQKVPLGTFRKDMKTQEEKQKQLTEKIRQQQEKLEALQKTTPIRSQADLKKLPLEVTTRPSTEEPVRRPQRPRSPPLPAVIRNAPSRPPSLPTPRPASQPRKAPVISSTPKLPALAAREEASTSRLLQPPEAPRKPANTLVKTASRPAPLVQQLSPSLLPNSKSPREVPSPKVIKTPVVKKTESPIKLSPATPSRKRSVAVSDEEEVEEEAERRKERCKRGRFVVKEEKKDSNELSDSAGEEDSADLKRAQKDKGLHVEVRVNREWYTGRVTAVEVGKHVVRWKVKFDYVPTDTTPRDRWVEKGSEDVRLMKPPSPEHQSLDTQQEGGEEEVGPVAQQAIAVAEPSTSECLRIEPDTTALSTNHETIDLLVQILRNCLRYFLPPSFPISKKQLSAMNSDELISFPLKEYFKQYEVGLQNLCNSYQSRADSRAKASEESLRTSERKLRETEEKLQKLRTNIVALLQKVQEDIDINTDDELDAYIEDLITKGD
inactive: [1] -0.068 | [2] 0.043 | [3] 0.049 | [4] -0.014 | [5] 0.018

MANEA (UniProt Q5SRI9)
inactive: [1] 0.146 | [2] -0.009 | [3] 0.044 | [4] 0.029 | [5] -0.161

MICU1 isoform 3 (UniProt Q9BPX6)
inactive: [1] -0.018 | [2] 0.027 | [3] -0.035 | [4] -0.043 | [5] 0.196

LRWD1 (UniProt Q9UFC0)
inactive: [1] -0.027 | [2] 0.044 | [3] -0.012 | [4] 0.023 | [5] 0.039

MAPK9 (UniProt P45984)
inactive: [1] -0.021 | [2] 0.013 | [3] 0.045 | [4] -0.071 | [5] 0.033

MLST8 (UniProt Q9BVC4)
inactive: [1] -0.038 | [2] 0.037 | [3] -0.051 | [4] 0.001 | [5] 0.011

LIMK2 isoform 3 (UniProt P53671)
inactive: [1] -0.022 | [2] -0.123 | [3] 0.038 | [4] 0.005 | [5] -0.132

MAPKAPK5 (UniProt Q8IW41)
inactive: [1] 0.034 | [2] 0.027 | [3] 0.014 | [4] 0.013 | [5] 0.01

MAT2B (UniProt Q9NZL9)
inactive: [1] -0.008 | [2] 0.014 | [3] -0.044 | [4] -0.003 | [5] -0.002

KIF2C (UniProt Q99661)
inactive: [1] -0.022 | [2] -0.023 | [3] -0.009 | [4] 0.052 | [5] 0.032

MECR (UniProt Q9BV79)
inactive: [1] -0.001 | [2] 0.013 | [3] 0.047 | [4] -0.048 | [5] 0.005

MOCS3 (UniProt O95396)
inactive: [1] -0.056 | [2] -0.019 | [3] 0.278 | [4] 0.025 | [5] -0.176

KIF15 (UniProt Q9NS87)
inactive: [1] -0.008 | [2] -0.003 | [3] 0.021 | [4] -0.02 | [5] 0.013

LIMS1 isoform 3 (UniProt P48059)
inactive: [1] -0.006 | [2] 0.006 | [3] -0.026 | [4] 0.037 | [5] -0.057

LRRC40 (UniProt Q9H9A6)
inactive: [1] 0.001 | [2] 0.003 | [3] 0.003 | [4] 0.012 | [5] 0.034

MED14 (UniProt O60244)
inactive: [1] -0.037 | [2] 0.035 | [3] 0.034 | [4] -0.029 | [5] 0
